Where “and” joins values, the source holds several entries; their conditions need not be identical. Identical values can stand only once. Results filed as inconclusive are left out. A call without a number means that no potency is given here. Unmarked numbers belong to inactive results. Calls of active or inactive are those of the source. Calls follow the shape of the dose curve; as a rule, active = well fitted curve in the direction sought with a large enough effect in the repeat runs; inconclusive = weak or mixed curves; inactive = no such curve, though single readings can be large; an effect the other way counts as inactive or inconclusive.
Legend:
[1] = A CellTox Green Cytotoxicity Assay to monitor cytotoxicity in HEK293 cells - 40 hour (AID 1224871); also: nearly all actives have a fitted effect of over 45% in size; also: potency is read from the fitted curve at half-maximal effect
Procedure, shortened: (§1)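 Fluorescence intensity, read at 0, 8, 16, 24, 32 and 40 h of compound treatment, reflected dye binding to DNA of dead HEK293 cells; compounds (23 nL, DMSO) were added 5 h after plating cells with reagent.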

[2] = qHTS RealTime-Glo MT Cell Viability Assay in HEK293 cells - 16 hour (AID 1224872); also: top concentration of the series differs between compounds; nearly all actives have a fitted effect of over 50% in size
Procedure, shortened: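 Cells + reagent dispensed (600 cells/well, HEK293) → 5 h at 37 C/5% CO2 → 23 nL compound in DMSO pinned → 40 h at 37 C → luminescence read at 0, 8, 16, 24, 32, 40 h.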

[3] = qHTS RealTime-Glo MT Cell Viability Assay in HepG2 cells - 8 hour (AID 1224873); also: nearly all actives have a fitted effect of over 55% in size
Procedure, shortened: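 Real-time viability: cells seeded at 600 per well together with NanoLuc and cell-permeant prosubstrate, compounds added after 5 h incubation. Luminescence tracked at 0, 8, 16, 24, 32 and 40 h of exposure.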

[4] = qHTS RealTime-Glo MT Cell Viability Assay in HEK293 cells - 40 hour (AID 1224874); conditions: RealTime-Glo luminescence; max response: stronger effect = lower value; also: nearly all actives have a fitted effect of over 50% in size
Procedure, shortened: (§2)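 Viable HEK293 cells reduce a cell-permeant prosubstrate; the product diffuses out and is consumed by NanoLuc in the medium to give light. Compounds went in after a 5 h incubation and plates were read over the treatment course.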

[5] = A CellTox Green Cytotoxicity Assay to monitor cytotoxicity in HEK293 cells - 24 hour (AID 1224875); also: nearly all actives have a fitted effect of over 45% in size; also: potency is read from the fitted curve at half-maximal effect
Procedure, shortened: as §1

[6] = A CellTox Green Cytotoxicity Assay to monitor cytotoxicity in HepG2 cells - 16 hour (AID 1224876); also: nearly all actives have a fitted effect of over 45% in size; also: potency is read from the fitted curve at half-maximal effect
Procedure, shortened: (§3)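 Using 1536-well format, dye-containing HepG2 suspension was seeded, allowed 5 h at 37 C/5% CO2, dosed by pintool with compounds, positive and negative controls, and imaged for fluorescence across 40 h.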

[7] = qHTS RealTime-Glo MT Cell Viability Assay in HepG2 cells - 32 hour (AID 1224877); also: nearly all actives have a fitted effect of over 55% in size
Procedure, shortened: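 Real-time, nonlytic viability: 600 HepG2 cells/well mixed with NanoLuc enzyme plus prosubstrate; 5 h settle, compound (DMSO) added by pintool; luminescence monitored over 40 h at 37 C.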

[8] = A CellTox Green Cytotoxicity Assay to monitor cytotoxicity in HepG2 cells - 24 hour (AID 1224878); also: nearly all actives have a fitted effect of over 45% in size; also: potency is read from the fitted curve at half-maximal effect
Procedure, shortened: as §3

[9] = A CellTox Green Cytotoxicity Assay to monitor cytotoxicity in HepG2 cells - 40 hour (AID 1224879); also: nearly all actives have a fitted effect of over 40% in size; also: potency is read from the fitted curve at half-maximal effect
Procedure, shortened: as §3

[10] = qHTS RealTime-Glo MT Cell Viability Assay in HEK293 cells - 0 hour (AID 1224880)
Procedure, shortened: as §2

Row | SMILES | Potency [1] | Potency [2] | Potency [3] | max response [4] | Potency [5] | Potency [6] | Potency [7] | Potency [8] | Potency [9] | outcome [10]
1 | C[N+]1(CCF)[C@@H]2CC[C@H]1CC(OC(=O)C(O)(c1ccccc1)c1ccccc1)C2 (stereo not given in full) | inactive | inactive | inactive | 2.19% | inactive | inactive | inactive | inactive | inactive | inactive
2 | CC1(C)[C@H](C(=O)O[C@H](C#N)c2cccc(Oc3ccccc3)c2)[C@@H]1C=C(Br)Br | inactive | inactive | inactive | -8.94% and -16.3% | inactive | inactive | inactive | inactive | inactive | inactive
3 | CC(Cl)C(=O)O (stereo not given) | inactive | inactive | inactive | 19.1% | inactive | inactive | inactive | inactive | inactive | inactive
4 | O=C(Cl)OCCOCCOC(=O)Cl | inactive | inactive | inactive | 3.34% | inactive | inactive | inactive | inactive | inactive | inactive
5 | O=C=NC1CCCCC1 | inactive | inactive | inactive | 8% | inactive | inactive | inactive | inactive | inactive | inactive
6 | CCOP(=O)(SC(C)CC)N1CCSC1=O (stereo not given) | inactive | inactive | inactive | 15% | inactive | inactive | inactive | inactive | inactive | inactive
7 | C[C@H](N)[C@H](O)c1ccc(O)c(O)c1 | 10.7 µM (active) | inactive | inactive | -2.61% | 19 µM (active) | 23.9 µM (active) | inactive | 23.9 µM (active) | 23.9 µM (active) | inactive
8 | CC[N+]1(C)CCCC(OC(=O)C(O)(c2ccccc2)c2ccccc2)C1 (stereo not given) | inactive | inactive | inactive | 1.3% | inactive | inactive | inactive | inactive | inactive | inactive
9 | CC(C)(C)OOC(C)(C)CCC(C)(C)OOC(C)(C)C | inactive | inactive | inactive | 9.43% | inactive | inactive | inactive | inactive | inactive | inactive
10 | CC(C)c1ccc(NC(=O)N(C)C)cc1 | inactive | inactive | inactive | 3.89% | inactive | inactive | inactive | inactive | inactive | inactive
11 | CCC1CCC(=O)O1 (stereo not given) | inactive | inactive | inactive | 8.21% | inactive | inactive | inactive | inactive | inactive | inactive
12 | OC[P+](CO)(CO)CO | inactive | inactive | inactive | 5.15% and -10.7% | inactive | inactive | inactive | inactive | inactive | inactive
13 | CON(C)C(=O)Nc1ccc(Cl)cc1 | inactive | inactive | inactive | -13.1% | inactive | inactive | inactive | inactive | inactive | inactive
14 | O=C1CC[C@@]2(O)[C@H]3Cc4ccc(O)c5c4[C@@]2(CCN3CC2CC2)[C@H]1O5 | inactive | inactive | inactive | 3.94% | inactive | inactive | inactive | inactive | inactive | inactive
15 | C=CC(=O)OCC | inactive | inactive | inactive | -11.3% | inactive | inactive | inactive | inactive | inactive | inactive
16 | C[C@H]1O[C@H](OC2[C@@H](O)[C@@H](O)C(O)[C@H](O)[C@H]2O)[C@@H](N)C[C@@H]1N=C(N)C(=O)O (stereo not given in full) | inactive | inactive | inactive | 5.07% | inactive | inactive | inactive | inactive | inactive | inactive
17 | C=CC(C)(CCC=C(C)C)OC(=O)c1ccccc1N (stereo not given) | inactive | inactive | inactive | -1.39% | inactive | inactive | inactive | inactive | inactive | inactive
18 | CN(C)C(=O)Nc1cccc(OC(=O)NC(C)(C)C)c1 | inactive | inactive | inactive | -14.3% | inactive | inactive | inactive | inactive | inactive | inactive
19 | C1CS1 | inactive | inactive | inactive | 12% | inactive | inactive | inactive | inactive | inactive | inactive
20 | OCCSSCCO | inactive | inactive | inactive | 3.99% | inactive | inactive | inactive | inactive | inactive | inactive
21 | C=C(Cl)Cl | inactive | inactive | inactive | 8.47% | inactive | inactive | inactive | inactive | inactive | inactive

Reference: PubChem BioAssay (Tox21)
